# Measurements taken from PubChem BioAssay AID1347416 (National Center for Advancing Translational Sciences (NCATS), 2020).
# In all, about 4,100 compounds went through this assay and about 1,600 (39%) were called active. Another 25% or so got no clear call; they are omitted. The list shows a part of the results. Values without a mark were called inactive. The call rests on the fitted dose curve; in most records, active means well fitted inhibition curve with a large enough effect; inconclusive means small, poorly fitted or top-dose-only effect; inactive means no such curve, though single readings can be large or run the other way.
# Assay: qHTS Validation assay for Inhibitors of Plasmodium falciparum Dd2 growth in vitro; further: nearly all actives have a fitted effect of over 70% in size
# Details: P. falciparum Dd2 in RBCs, SYBR Green growth, 72 h; series mostly up to 28.7 µM; activity change, negative = inhibition: at the top concentration
# Text: Malaria, a parasitic disease spread to humans through the bite of a Plasmodium infected Anopheles mosquito, continues to be a global health burden affecting millions of people, with an estimated 228 million cases and 405,000 deaths in 2018. Concerns about safety and limitations of current antimalarial treatments strongly emphasize the need to develop new therapeutic options. The scarce number of chemotypes and validated drug targets with efficacy against the liver stage, have hindered development of new antimalarials. To address this, a chemoprophylactic drug discovery effort was conducted through a combined phenotypic high-throughput asexual blood stage and liver stage screen, providing a robust foundation to identify liver-stage active lead chemotypes. Compounds were initially screened against Plasmodium falciparum Dd2 strain parasites using a in vitro SYBRGreen-1 based 72 hr proliferation assay to identify novel chemotypes to advance to liver stage assays. NIH/NCATS Early Translation Branch Assay Submitter (PI): Anton Simeonov Ph.D.
# […] Assay Protocol: PROTOCOL TABLE (as described by Inglese et al., 2007) SEQUENCE No. (e.g., 1, 2, 3, etc.); PARAMETER (e.g., Cells, Incubation, Reagent, etc.); VALUE; DESCRIPTION SEQUENCE, Parameter, Description 1; Reagent; 3 uL complete malaria growth medium, 1536 TC treated Black clear bottom plate 2; Controls; 23 nL positive control artesunate (300 nM final) to column 1; Neutral control DMSO to columns 2-4 3; Compound; 23 nL of compounds in dose response concentration (29 uM to 0.5 nM final) 4; Reagent; 5 uL malaria infected red blood cells (2.5% hematocrit final, 0.3% parasitemia 5; Time; 72 hours at 37C (5% O2, 5% CO2, 90% N2; 95% Rh) 6; Reagent; 2 uL lysis buffer/SYBRGreen-1, 25 sec shake immediately following dispense 7; Time; ~16 hours at 37C (5% O2, 5% CO2, 90% N2; 95% Rh) 8; Detector; EnVision (PerkinElmer) bottom read at 485/14nm excitation and 535/25 nm emission NOTES (numbers refer to sequence above): 1; Complete Malaria Growth Media: 1X RPMI-1640 w/L-glutamine, 5.5g/L Albumax II, 367 uM Hypoxanthine, 25 mM HEPES, 0.25% Sodium Bicarbonate, 35 uM Gentamicin sulfate 2; Controls were added using the Kalypsis Pintool (Wako USA) equipped with 1536 pinhead 3; Compounds were added in a 7-point, titration with a high final concentration of 29 uM by Pintool from seven inter-plate titrations of library plates and two DMSO control plates at the beginning and end (see Yasgar et al., 2008). 4; Red blood cells infected with Plasmodium falciparum Dd2 parasites were used. 6; Lysis buffer: 20 mM Tris-HCl, 10 mM EDTA, 0.16% Saponin, 1.6% Triton-X, 10X SYBR Green. REFERENCE: Inglese J, Shamu CE, Guy RK. 2007. Reporting data from high-throughput screening of small-molecule libraries. Nat Chem Biol. doi:10.1038/nchembio0807-438 Yasgar A, Shinn P, Jadhav A, Auld D, Michael S, Zheng W, Austin CP, Inglese J, Simeonov A. 2008. Compound Management for Quantitative High-Throughput Screening. J Lab Autom 13:79-89. doi:10.1016/j.jala.2007.12.004
# On the % scale 0 is the no-effect control and ±100 the full control effect; potency means the concentration at half of the fitted maximal effect.
Structure (SMILES),Potency,"activity change, negative = inhibition"
Cc1ccc(S(=O)(=O)NC[C@H]2C[C@@H]3CCN2C[C@@H]3CN2CCc3ccccc32)cc1,13.7 µM (active),
Cn1nccc1CN1CCC2(CC1)C(=O)Nc1ccccc12,,-13.6% [at 43.1 µM]
COc1cccc(CC(=O)N2[C@H]3CC[C@@H]2c2cnc(-c4ccc(F)cc4)nc2C3)c1,,-7.05%
COc1cc2c(cc1OCc1ccccc1)N(C(=O)c1cc3ccccc3[nH]1)CC21CCN(C)CC1,0.944 µM (active),
COc1ccc2ccc(O)c(CN3CC=C(c4ccccc4)CC3)c2c1,8.41 µM (active),
CCC(CC)c1cc([C@H]2CN3CC[C@H]2C[C@@H]3CNC(C)=O)nc(-c2ccncc2)n1,15.3 µM (active),
O=C(Nc1ccccc1)OC[C@H]1C[C@@H]2CCN1C[C@@H]2c1cc(C2CCCC2)nc(-c2ccncc2)n1,1.68 µM (active),
CC[C@H]1CN2CC[C@H]1C[C@@H]2CNCc1ccc(SC)cc1,4.33 µM (active),
O[C@H]1[C@H](NCC2CCCC2)[C@@H](c2ccccc2)C[C@H]1O,6.11 µM (active),
CC(C)(C)c1ccc(NC(=O)OC[C@H]2C[C@@H]3CCN2C[C@@H]3c2cc(C3CCCC3)nc(-c3ccncc3)n2)cc1,2.11 µM (active),
COc1ccc(-c2cn(C[C@H]3C[C@@H]4CCN3C[C@@H]4C(=O)NCc3ccccc3)nn2)cc1,,-16.3% [at 43.1 µM]
COc1cccc([C@@H]2CCN(Cc3[nH]c4ccccc4c3C)C[C@H]2O)c1,1.5 µM (active),
CCC(CC)c1cc([C@H]2CN3CC[C@H]2C[C@@H]3CNC(=O)NCc2ccccc2)nc(-c2ccncc2)n1,4.22 µM (active),
COc1cc2c(cc1Oc1ccccc1)NC(=O)C21CCN(C(=O)c2ccccc2)CC1,,9.16% [at 43.1 µM]
CC(C)CCNC(=O)c1cc(C(=O)c2cc(Br)ccc2O)cn(CCC(C)C)c1=O,0.944 µM (active),
CCc1ccc(CN2CCN(Cc3cc(Br)ccc3O)CC2)cc1,2.11 µM (active),
CC(NCc1ccc(Cl)cc1Cl)C(O)c1ccccc1 (stereo unspecified),4.73 µM (active),
COc1cc2c(cc1OCc1ccccc1)N([S+](=O)([O-])c1cccnc1)CC21CCN(C)CC1,10.6 µM (active),
CCC1(OC(=O)CN)C(=O)OCc2c1cc1n(c2=O)Cc2cc3ccccc3nc2-1 (stereo unspecified),6.68 µM (active),
CCC(CC)c1cc([C@H]2CN3CC[C@H]2C[C@@H]3CNC(=O)c2ccc(C)cc2)nc(-c2ccncc2)n1,10.6 µM (active),
CCC(CC)c1cc([C@H]2CN3CC[C@H]2C[C@@H]3CNC(=O)Cc2cccs2)nc(-c2ccncc2)n1,2.99 µM (active),
CNC(=O)Oc1cccc(-c2cn3cc(OC(=O)NC)ccc3n2)c1,,-2.9%
CCC(CC)c1cc([C@H]2CN3CC[C@H]2C[C@@H]3CNC(=O)COc2ccccc2)nc(-c2ccncc2)n1,1.5 µM (active),

Structure (SMILES),Potency,"activity change, negative = inhibition"
COC1C(=O)N(c2cccc(F)c2)C12CCNCC2 (stereo unspecified),10.6 µM (active),
CN1CCN(C[C@H]2CN3CC[C@H]2C[C@@H]3CNS(=O)(=O)c2ccccc2)CC1,,0% [at 43.1 µM]
CCC(CC)c1cc([C@H]2CN3CC[C@H]2C[C@@H]3CNS(=O)(=O)c2cccs2)nc(-c2ccncc2)n1,2.37 µM (active),
Cc1cc(O)c(CN2CC=C(c3ccccc3)CC2)cc1C(C)C,0.335 µM (active),
Cc1nc(-c2ccccc2)cc([C@H]2CN3CC[C@H]2C[C@@H]3CN(Cc2ccco2)Cc2ccco2)n1,2.99 µM (active),
COc1cc2c(cc1OCc1ccccc1)N(C(=O)c1cc3ccccc3n1C)CC21CCN(C)CC1,2.11 µM (active),
CCN1CCN(Cc2cc(Br)cc(Br)c2O)CC1,7.5 µM (active),
C=CC1CN2CCC1CC2C(OC(C)=O)c1ccnc2ccc(OC)cc12 (stereo unspecified),1.68 µM (active),
COc1cc2c(cc1OCC1CC1)NC(=O)C21CCN(C(=O)c2cccnc2)CC1,,44.2% [at 43.1 µM]
Cc1ccccc1CN1C(=O)CN=C(c2ccccc2)c2cc(Cl)ccc21,16.8 µM (active),
Cc1noc(C)c1Cc1ccc(C(=O)N2[C@H]3CC[C@@H]2c2cnc(-c4ccccc4)nc2C3)o1,9.44 µM (active),
O=C(NC[C@H]1C[C@@H]2CCN1C[C@@H]2CN1CCC(Cc2ccccc2)CC1)c1ccccc1,7.69 µM (active),
CC(C)c1ccc(O)c(CN2CCN(c3ccccc3)CC2)c1,1.33 µM (active),
O=C(c1cc(C(=O)NCc2ccccc2)c(=O)n(Cc2ccccc2)c1)c1cc(Br)ccc1O,4.73 µM (active),
O=C(C[C@@H]1NCCC[C@H]1O)Cn1cnc2cc(Br)c(Cl)cc2c1=O,2.37 µM (active),
CCCCn1c(NS(=O)(=O)c2ccccc2)c(C(=O)OCC)c2nc3ccccc3nc21,10.6 µM (active),
COC(=O)C1=C(c2ccc(-c3ccccc3)c(F)c2)C[C@@H]2CC[C@H]1N2C(=O)NCc1cccc2ccccc12,10.6 µM (active),
COc1cc2c(cc1OCC1CC1)NC(=O)C21CCN(c2nccs2)CC1,21.7 µM (active),
CCOc1cccc(CNCCc2c(C)[nH]c3ccc(OC(F)(F)F)cc23)c1O,2.37 µM (active),
COc1cc2c(cc1OC1CCCC1)NC(=O)C21CCN(c2cnccn2)CC1,7.69 µM (active),
CCOc1ccc(CN(CCc2ccc3c(c2)OCO3)Cc2cc(OC)ccc2O)cc1,0.668 µM (active),
Oc1ccc(Cl)cc1CN1CCN(Cc2ccccc2)CC1,0.944 µM (active),
C[n+]1c(-c2ccccc2)cc(-c2ccc(Cl)cc2)cc1-c1ccccc1,6.68 µM (active),
